Bioassay records: PubChem BioAssay, National Center for Advancing Translational Sciences (NCATS)
Sampled rows, rich in hits. Any-hit rate of the full collection: about 18%.
TDP1 cell CPT – growth inhibition of DT40 Tdp1-/-;hTDP1 cells with camptothecin (screen for TDP1 inhibitors) | AID 686979 | chicken DT40 Tdp1-/-;hTDP1 cells + 20 nM CPT, ATP luminescence, 48 h | Potency, µM (titrated, usually from 46.2 µM), without a hit: at the top dose activity change, negative = growth inhibition, actives largely listed as inhibitors | hit rate 12% among 420,000; further: potency means the concentration at half of the fitted maximal effect; on the % scale 0 is the no-effect control and ±100 the full control effect; nearly all actives have a fitted effect of over 55% in size
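Chicken DT40 Tdp1-/- cells complemented with human TDP1, 400 cells/well, exposed to compounds plus 20 nM camptothecin for at least 48 h at 37 C; viability read as ATP content by CellTiter-Glo luminescence.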
TGFb SMAD3 inh – blocks TGF-b signaling; HepG2 CAGA-GFP TGF-b/SMAD3 reporter, GFP fluorescence, 18 h; TGF-beta stimulated, 500 pg/mL final; Potency, µM (series often up to 46.1 µM), for inactives: at the highest dose activity, negative = inhibition, hits mostly inhibitors; hit rate 1.2% among 410,000; AID 588855; further: potency means the concentration at half of the fitted maximal effect; on the % scale 0 is the no-effect control and ±100 the full control effect; nearly all actives have a fitted effect of over 65% in size
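Inhibition was scored as loss of TGF-beta-induced (500 pg/mL final, 18 hours, 37 degrees C) GFP in HEPG2 cells carrying a CAGA-GFP reporter, in DMEM with 1% FBS. Well GFP was summed per cell; Activity was normalised to unstimulated and stimulated DMSO wells, then concentration-response fitting.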
HepG2 tox – counter-screen for TGF-b inhibitors: cytotoxicity in HepG2 cells | HepG2 CAGA-GFP viability, ATP luminescence, 18 h | Potency, µM (doses to about 46.1 µM), without a hit: at the highest dose activity change, negative = cytotoxicity, hits mostly cytotoxic | hit rate 0.76% among 410,000; further: potency means the concentration at half of the fitted maximal effect
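CellTiter-Glo luminescence gave cytotoxicity after 18 hours at 37 degrees C. The cells were HepG2 CAGA-GFP in 1% FBS DMEM, stimulated with 500 pg/mL TGF-beta after compound addition. %Activity was normalised to no-cell wells (complete cell-killing) and DMSO (no toxicity), and curves were fitted and classified.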
DT40 TDP1 no CPT – qHTS for Inhibitors of human tyrosyl-DNA phosphodiesterase 1 (TDP1): qHTS in cells in absence of CPT; hit rate 15% among 420,000; DT40 Tdp1-/- hTDP1 cells, no CPT, ATP luminescence, 48 h; Potency, µM (doses to about 46.2 µM), for inactives: at the highest dose activity change, negative = growth inhibition, hits mostly inhibitors; AID 686978, 2013; further: potency means the concentration at half of the fitted maximal effect; on the % scale 0 is the no-effect control and ±100 the full control effect; nearly all actives have a fitted effect of over 55% in size
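Growth of hTDP1-complemented DT40 Tdp1-knockout cells is measured by ATP luminescence after at least 48 hr compound exposure at 37 °C, with DMSO substituting for the 20 nM CPT used in the parallel screen.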
TDP1 block – inhibitors of human tyrosyl-DNA phosphodiesterase TDP1; Q9NUW8; recombinant TDP1, AlphaScreen DNA substrate cleavage; Potency, µM (titrated, usually from 130 µM), without a hit: top-dose activity change, negative = inhibition, hits mostly inhibitors; hit rate 0.28% among 350,000; AID 485290; further: potency means the concentration at half of the fitted maximal effect; on the % scale 0 is the no-effect control and ±100 the full control effect; nearly all actives have a fitted effect of over 40% in size
Target sequence (Q9NUW8 whole entry, looked up): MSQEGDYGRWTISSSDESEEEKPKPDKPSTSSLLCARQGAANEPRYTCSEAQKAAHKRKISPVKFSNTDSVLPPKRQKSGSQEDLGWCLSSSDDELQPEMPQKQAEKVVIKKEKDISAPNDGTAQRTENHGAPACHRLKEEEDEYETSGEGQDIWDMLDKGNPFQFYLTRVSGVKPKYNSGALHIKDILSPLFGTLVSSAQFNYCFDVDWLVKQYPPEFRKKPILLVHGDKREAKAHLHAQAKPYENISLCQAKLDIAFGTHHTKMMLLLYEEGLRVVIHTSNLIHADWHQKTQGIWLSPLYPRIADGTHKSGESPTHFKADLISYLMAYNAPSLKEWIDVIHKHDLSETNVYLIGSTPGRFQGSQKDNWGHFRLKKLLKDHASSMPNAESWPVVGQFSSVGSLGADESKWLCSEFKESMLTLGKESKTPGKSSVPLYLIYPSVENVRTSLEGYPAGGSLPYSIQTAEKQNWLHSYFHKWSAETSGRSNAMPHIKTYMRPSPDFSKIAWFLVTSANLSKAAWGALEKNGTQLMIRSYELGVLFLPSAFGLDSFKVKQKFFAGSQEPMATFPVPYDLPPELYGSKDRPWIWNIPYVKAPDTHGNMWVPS
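E. coli-derived human Tdp1, 1 nM final. Cpd preinc 15 min RT; substrate 15 nM final, 5 min RT; AS bead mix 10 ug/ml final, 10 min RT. Signal loss = tyrosine-FITC cleavage. No-enzyme wells = max signal.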
IL-1B inflam inh – blocks inflammasome-driven IL-1 beta release. THP-1 LPS/ATP IL-1B secretion, AlphaLISA, 16 h; active compounds read low. activity change, % at 57.5 µM. hit rate 4.7% among 360,000; in the data active means activity change below about -50%; inconclusive means mostly about -30% to -49%; further: on the % scale 0 is the no-effect control and ±100 the full control effect
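Secreted IL-1B measured by AlphaLISA bead assay after 16 h compound exposure of THP-1 cells; compounds (final up to 57.5 uM) added 1 h before LPS (250 ng/mL) and ATP (1.25 mM) stimulation; lower signal means less secretion.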
* marks the source's active call; other numbers are inactive results; u = inconclusive; x = no result given; ! = not confirmed by another sample; [ ] = dose if it differs, or a comment. Unless noted, the call rests on the fitted dose curve; in most records, active means well fitted curve in the direction sought with a large enough effect; inconclusive means small, poorly fitted or top-dose-only effect, or another doubt; inactive means no such curve, though single readings can be large; an effect the other way counts as inactive or inconclusive.

SMILES	TDP1 cell CPT	TGFb SMAD3 inh	HepG2 tox	DT40 TDP1 no CPT	TDP1 block	IL-1B inflam inh
Cc1cc(Nc2nnnn2-c2ccccc2)n(-c2ccc(Cl)cc2)n1	u	13µM*	2.8µM*	u	8%	9
COc1ccccc1N(CC(=O)NCCSCc1ccco1)S(=O)(=O)c1ccccc1	18µM*	1%	0%	16µM*	x	0
Cc1c(NC(=O)CC(C)C)cccc1-c1nc2cccnc2s1	u	u	-95%	u	5%	x
CC(C)C1C(=O)N(Cc2cn(CC3CCCCC3)nn2)CCS(=O)(=O)N1Cc1ccc(-c2ccc(F)cc2)cc1 (centres undefined)	-20%	u	-34%	9.2µM*	x	-23
CC1CCc2c(sc3nnn(Cc4ccccc4Cl)c(=O)c23)C1 (centres undefined)	u	1%	-4%	21µM*	0%	x
Cc1cc(Cn2cnc3c(cnn3C(C)(C)C)c2=O)ccc1F	x	-15%	-6%	x	x	x
CCOc1ccc(-n2c(Cc3ccccc3)nnc2SCc2nc(-c3ccccc3C)no2)cc1	u	u	-25%	u	1%	x
CCOc1cc(/C=C2\C(=O)N(CCc3ccc(OC)c(OC)c3)C(C)=C2C(=O)OC)ccc1O	u	-1%	-21%	23µM*	5%	u
CC(O)C#C[Si](C)(C)c1ccccc1 (centres undefined)	x	x	x	x	6%	x
Cc1[nH]nc2c1C1(C(=O)N(Cc3ccc(Cl)cc3)c3ccccc31)C(C#N)=C(N)O2 (centres undefined)	23µM*	u	-14%	26µM*	6%	-16
Cc1ccc(OCC(=O)NN=C2C3CC4CC(C3)CC2C4)cc1	17%	14%	6%	9%	0%	1
C#Cc1ccc([C@H]2C=C(C(=O)NCc3ccccc3)O[C@@H](OCC)[C@@H]2CCCO)cc1	u	u	2%	u	6%	u
Nn1c(Cc2cccc3ccccc23)nnc1SCCOc1ccc(F)cc1	u	u	-3%	u	2%	u
COc1cccc(N2CCN(C(=O)c3ccc(CS(=O)c4ccc(Cl)cc4)o3)CC2)c1 (centres undefined)	0.73µM*	u	-16%	0.92µM*	4%	24
O=Cc1ccc(O)c2ncccc12	0.65µM*	4µM*	4.5µM*	0.58µM*	7%	-98*
CCC(CC)C1C(C#N)=C(N)Oc2n[nH]c(-c3ccccc3)c21 (centres undefined)	u	u	8.9µM*	26µM*	2%	-30
Cc1ccccc1C(=O)NCCCNC(=O)c1ccccn1	4%	u	-1%	-4%	4%	-7
CCOC(=O)c1nnc(-c2ccccc2)nc1Oc1ccc(Cl)cc1	21µM*	u	-33%	16µM*	-8%	-71*
CC(c1nc2ccccc2c(=O)[nH]1)N1CCN(S(=O)(=O)c2ccc(F)c(Cl)c2)CC1 (centres undefined)	18µM*	-24%	-5%	u	x	-4
COc1ccc(-c2noc(CNC(=O)c3ccc(OC)cc3OC)n2)cc1	u	u	-18%	u	7%	x
O=C(Nc1ccccc1Cl)c1cc(C2CCCCN2S(=O)(=O)c2ccc(F)cc2F)on1 (centres undefined)	16µM*	18%	-18%	21µM*	x	42
COc1ccc(NC(=O)NCC2CCN(Cc3ccccc3F)CC2)c(OC)c1	0%	3%	3%	4%	2%	x
Cc1[nH]nc2c1C(C1CC=CCC1)C(C#N)=C(N)O2 (centres undefined)	21µM*	u	-43%	u	2%	-112*
